Hit rate of the full screen: of about 13,000 compounds, about 3,200 (25%) showed an effect of 50% or more. The list shows a part of the results.
Test system: P. falciparum stage V gametocytes
Parameters: BacTiter-Glo ATP luminescence viability of purified stage V gametocytes in 384-well plates, per cent inhibition versus DMSO
Conditions: 48 h, 5 µM; inhibitor

SMILES | % Inhibition
NC1CCN(Cc2cccc(-c3ccc(-c4nc5ccccc5[nH]4)s3)c2)C1.O=C(O)C(F)(F)F (stereo not drawn) [TCMDC-133869] | 26.1%
COc1ccc(CCNCc2ccc3nc(N)c(C)cc3c2)cc1 [TCMDC-138098] | 30.17%
CCN1CCC(N(CCCCCCCCc2ccc(C(F)(F)F)cc2)C(=O)Cn2c(CCc3cccc(F)c3F)cc(=O)c3ccccc32)CC1 [TCMDC-141376] | 107.2%
COc1ccc(CCNC(=O)c2cc3c(=O)n4cccc(C)c4nc3n(C)c2=N)cc1 [TCMDC-125129] | 30.65%
Cc1nc(NC2=NCN(CCCN3CCOCC3)CN2)nc2c(C)cccc12 [TCMDC-125086] | 47.98%
O=C(Nc1cc(F)cc(F)c1)N1CCOC(CCN2CCC3(CCc4ccccc43)CC2)(c2ccc(Cl)c(Cl)c2)C1 (stereo not drawn) [TCMDC-135331] | -8.718%
CN(c1ccc(NC(=O)Nc2cc(C(C)(C)C)on2)cc1)c1ccnc(NCCOC(=O)Nc2cc(C(C)(C)C)on2)n1 [TCMDC-141707] | 55.26%
O=C(Nc1cccc(F)c1)N1CCC(NS(=O)(=O)c2ccc(Br)cc2)CC1 [TCMDC-139438] | 2.418%
Cn1cnc2c(Nc3ccncc3)nc(-c3ccc4ccccc4c3)nc21 [TCMDC-141131] | -3.392%
Cc1cc(N2CCCC2)nc(Nc2ccc(NC(=O)c3ccccc3F)cc2)n1 [TCMDC-124710] | -34.77%
Nc1c(Cl)cc(C(O)CNCCCCCCOCCc2ccc(O)cc2)cc1Cl (stereo not drawn) [TCMDC-132086] | 21.31%
CC(CN1CCN(C)CC1)C(=O)Nc1cccc(-c2ccc(-c3nc4ccc(F)cc4[nH]3)cc2)c1 (centres unmarked) [TCMDC-137146] | 77.49%
CCOC(=O)c1ccc(NC(=O)N[C@H]2CCN(CCCCCNC(=O)/C=C/c3ccc(Cl)c(Cl)c3)C2)cc1 [TCMDC-139511] | 97.51%
Cc1cccc2nc(-c3ccc(-c4ccc(NC(=O)Nc5ccc(F)c(F)c5F)cc4)s3)[nH]c12 [TCMDC-133222] | -13.04%
COc1ccc2c(c1)CCN(CCN1CCC(CNC(=O)c3ccc(-c4ccc(C#N)cc4)cc3)CC1)C2 [TCMDC-138881] | -33.61%
CC(C)N(CC(=O)c1ccc(O)c(C(=O)O)c1)Cc1ccccc1 [TCMDC-131774] | 0.6957%
COc1cc2nc(Cl)nc(Nc3ccncc3)c2cc1OC [TCMDC-123606] | 31.62%
